Shown are actives, neighbours in structure and some others; about 2.3% of the full set was active somewhere.
SENP6 block = inhibitors of human SENP6 protease. Q9GZR1. Recombinant SENP6 catalytic domain, aminoluciferin luminescence. inhibition, % at 10 µM. hit rate 1.8% among 330,000. AID 2599;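 active = inhibition above about 50% at the single tested dose, limit read from the data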
Target sequence (Q9GZR1 628-1112 limits assumed): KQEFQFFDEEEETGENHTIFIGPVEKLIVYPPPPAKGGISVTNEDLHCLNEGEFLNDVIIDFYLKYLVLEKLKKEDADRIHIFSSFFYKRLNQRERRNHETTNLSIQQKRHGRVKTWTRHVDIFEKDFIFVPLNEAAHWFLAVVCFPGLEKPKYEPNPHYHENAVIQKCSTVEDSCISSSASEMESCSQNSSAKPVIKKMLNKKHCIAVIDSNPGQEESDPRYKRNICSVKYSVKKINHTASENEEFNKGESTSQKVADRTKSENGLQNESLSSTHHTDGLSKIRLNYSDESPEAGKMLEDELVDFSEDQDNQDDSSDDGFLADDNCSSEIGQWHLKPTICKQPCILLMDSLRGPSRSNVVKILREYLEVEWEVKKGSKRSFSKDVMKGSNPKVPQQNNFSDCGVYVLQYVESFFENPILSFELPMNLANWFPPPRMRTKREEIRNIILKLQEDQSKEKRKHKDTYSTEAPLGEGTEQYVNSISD
LGR2 antag = blocks bursicon-induced cAMP signaling via Drosophila LGR2. HEK293 LGR2, CRE-luciferase, bursicon-stimulated, 4 h. inhibition, % at 9.99 µM. hit rate 0.35% among 380,000;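 active = drop in luminescence signal, shown as inhibition above about 50% in the replicate tests, limit read from the data, passing the limit was not always enough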;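 note: agonist challenge used bursicon conditioned medium at about half maximal strength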
HSP90 inh = inhibitors of HSP90 luciferase refolding in rabbit reticulocyte lysate; luciferase refolding luminescence, 3 h; hit rate 0.91% among 290,000; inhibition, % at 5.6 µM;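 active = inhibition above the screen-wide mean plus 3 SD, computed separately per campaign, cut at about 16% in these data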;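 note: inhibitors lower the luminescence because luciferase stays unfolded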
SENP8 block-1 = blocks the human protease SENP8; hit rate 1.2% among 330,000; inhibition, % at 10 µM; purified SENP8, Z-RLRGG-aminoluciferin cleavage, luminescence; in the data active = inhibition above about 50%
SENP7 block = inhibitors of human SENP7 protease. inhibition, % at 5 µM. Q9BQF6. recombinant SENP7, Z-RLRGG-aminoluciferin luminescence, 40 min. hit rate 1.5% among 330,000;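 active = inhibition above about 50% at the single test dose, limit read from the data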
SENP8 block-2 = inhibitors of human SENP8 protease; recombinant SENP8, Nedd8 substrate fluorescence; inhibition, % at 20 µM; hit rate 0.64% among 360,000; AID 602440; in the data active = inhibition mostly above about 40%, no sharp cut-off; inactive = mostly below about 27%
SENP8 conf = confirmation of human SENP8 protease inhibitors | AID 624319 | purified SENP8, Nedd8-AMC/pro-Nedd8 cleavage fluorescence, 30 min | hit rate 15% among 1,400 | shares compounds with SENP8 block-2 | inhibition, % at 25 µM; in the data active = inhibition mostly above about 39%, no sharp cut-off; inactive = mostly below about 34%
Of the large screens only hits and unclear results are named; the others gave an inactive call (follow-up assays come after a bar, where shown).

COc1ccc(CCNC(=O)CCC(=O)N2CCN(S(=O)(=O)c3ccccc3)CC2)cc1OC	SENP8 block-2 48.5 (no result: LGR2 antag) | SENP8 conf inactive
C[C@H](CO)N1C[C@H](C)[C@H](CN(C)Cc2ccc(C(=O)O)cc2)Oc2ncc(C3=CCCC3)cc2C1=O	none (no result: SENP6 block, HSP90 inh, SENP8 block-1, SENP7 block, SENP8 block-2)
COc1ccc(-c2[nH][nH]c(=O)c2NC(=O)c2ccc(C)cc2)cc1	SENP8 block-2 45 (no result: SENP6 block, HSP90 inh, SENP8 block-1, SENP7 block) | SENP8 conf inactive
O=C(C=Cc1ccc2c(c1)OCO2)c1ccccc1	none (no result: SENP6 block, HSP90 inh, SENP8 block-1, SENP7 block)
COc1ccc(Br)cc1/C=N/Nc1cccc(C(=O)O)c1	none
CCCCCCN1C=CC(=C/C=C(\C#N)C(=O)OCC)C=C1	SENP8 block-2 36 (no result: LGR2 antag) | SENP8 conf inactive
CC(=O)Oc1ccc2c(c1)CCC1C2CCC2(C)C(OC(C)=O)CCC12 (stereo not drawn)	SENP8 block-2 47 (no result: SENP6 block, LGR2 antag, HSP90 inh, SENP8 block-1, SENP7 block) | SENP8 conf inactive
Cc1ccc(S(=O)(=O)Nc2ccc3c(c2)C(=O)N([C@H](C)CO)C[C@H](C)[C@H](CN(C)C(=O)Nc2ccc(F)cc2)O3)cc1	none (no result: SENP6 block, HSP90 inh, SENP8 block-1, SENP7 block, SENP8 block-2)
O=C(Nc1c(-c2ccccc2)[nH][nH]c1=O)c1cnccn1	SENP8 block-2 40 (no result: SENP6 block, HSP90 inh, SENP8 block-1, SENP7 block) | SENP8 conf inactive
O=C(C[C@@H]1C[C@@H]2c3cc(NC(=O)CC4CC4)ccc3O[C@@H]2[C@H](CO)O1)NCc1cccnc1	none (no result: SENP6 block, HSP90 inh, SENP8 block-1, SENP7 block, SENP8 block-2)
C[C@@H]1CN([C@H](C)CO)C(=O)Cc2cc(NC(=O)C3CCCCC3)ccc2O[C@@H]1CN(C)S(=O)(=O)c1ccc(F)cc1	none (no result: SENP6 block, HSP90 inh, SENP8 block-1, SENP7 block, SENP8 block-2)
COC/C=C/C1=CC2=CC(=O)C(C)(OC(=O)c3cnc4ccccc4n3)C(=O)C2=CN1C1CC1 (stereo not drawn)	SENP8 block-2 52.3 (no result: HSP90 inh) | SENP8 conf 52.5
COc1ccc2[nH]cc(CCNC(=O)COc3ccc4ccc(=O)oc4c3)c2c1	SENP8 block-2 42 (no result: LGR2 antag) | SENP8 conf inactive
CCN1CCN(C(=O)C(C)Nc2cc(Cl)c(OC)cc2OC)CC1 (stereo not drawn)	SENP8 block-2 44 | SENP8 conf inactive
COc1cccc(-c2ccc3n(c2=O)C[C@H]2[C@H](CO)[C@@H](C(=O)NCC4CC4)N(C)[C@@H]32)c1	none (no result: SENP6 block, HSP90 inh, SENP8 block-1, SENP7 block, SENP8 block-2)
COC(=O)CCCC1=CC2=CC(=O)C(C)(OC(=O)c3cccs3)C(=O)C2=CN1CCCCO (stereo not drawn)	SENP8 block-2 53 (no result: HSP90 inh) | SENP8 conf 56
COc1ccccc1NS(=O)(=O)c1cc(NC(=O)c2ccc(NC(C)=O)cc2)ccc1N1CCOCC1	none (no result: SENP6 block, HSP90 inh, SENP8 block-1, SENP7 block)
Cc1ccc(-n2[nH]c(C)c(/C=N/Nc3ccc([N+](=O)[O-])cc3[N+](=O)[O-])c2=O)cc1C	SENP8 block-2 40 | SENP8 conf inactive
Cc1noc(C)c1NC(=O)Nc1cccc2c1O[C@H](CN(C)S(=O)(=O)c1cccs1)[C@H](C)CN([C@H](C)CO)C2=O	none (no result: SENP6 block, HSP90 inh, SENP8 block-1, SENP7 block, SENP8 block-2)
COCC(=O)Nc1ccc2c(c1)C(=O)N(C)C[C@@H](OC)[C@H](C)CN(CCC(F)(F)F)[C@H](C)CO2	none (no result: SENP6 block, HSP90 inh, SENP8 block-1, SENP7 block, SENP8 block-2)
COc1ccc(OC)c(NC(=O)c2ccc3c(c2)OCO3)c1	none
Cc1[nH]n2c(=O)cc(-c3ccc([N+](=O)[O-])cc3)nc2c1-c1ccccc1	SENP8 block-2 44 (no result: LGR2 antag) | SENP8 conf inactive
CC(C)C(=O)Nc1ccc2c(c1)C(=O)N(C)[C@H]1CC[C@@H](CC(=O)NCCCN(C)C)O[C@H]1CO2	none (no result: SENP6 block, HSP90 inh, SENP8 block-1, SENP7 block, SENP8 block-2)
CC(C)CC#Cc1ccc([C@@H]2[C@@H](CO)N3C(=O)CN(C(=O)NC4CCCCC4)C[C@H]23)cc1	none (no result: SENP6 block, HSP90 inh, SENP8 block-1, SENP7 block, SENP8 block-2)
CC(C)NC(=O)N(C)C[C@@H]1OCCCC[C@@H](C)Oc2ccc(N(C)C)cc2C(=O)N([C@@H](C)CO)C[C@@H]1C	none (no result: SENP6 block, HSP90 inh, SENP8 block-1, SENP7 block, SENP8 block-2)
NC(=O)CC(NC(=O)c1ccccc1)c1ccc(NC2CCCC2)c([N+](=O)[O-])c1 (stereo not drawn)	SENP8 block-2 41 (no result: HSP90 inh) | SENP8 conf inactive
